Results as given in PubChem BioAssay (NCI).
This is part of a sample that, as a whole, favours compounds with a hit. Of some 83,000 tested, about 20% had one in any assay.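 Compound tested at a single concentration for 48 hours in 96-well plates; a percent growth value below 10 was scored as active.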 Calls of active or inactive are those of the source.

Assays:
Assay in all cases: NCI-60 one-dose screen, 48 h (100 = growth as untreated, 0 = no growth, -100 = all killed)
Conditions in all cases: 10 µM unless noted
T-47D breast = test system: T-47D breast
BT-549 breast = test system: BT-549 breast
SW-620 colon = test system: SW-620 colon
MCF7 breast = test system: MCF7 breast
HCT-116 colon = test system: HCT-116 colon
HCC-2998 colon = test system: HCC-2998 colon
KM12 colon = test system: KM12 colon
MDA-MB-435 melanoma = test system: MDA-MB-435 melanoma

Measured: growth

C/C(=C(/C)C1CC1CCN(C(=O)c1ccc([N+](=O)[O-])cc1)S(=O)(=O)c1ccc(C)cc1)C1CCCCC1 (centres undefined)
inactive: T-47D breast 77.3% | BT-549 breast 136% | SW-620 colon 96.7% | MCF7 breast 86.9% | HCT-116 colon 89.9% | HCC-2998 colon 112% | KM12 colon 89.6%

Nc1ccc(-c2nnc(SCc3ccc(O)c4ncccc34)n2-c2ccccc2)cc1
inactive: T-47D breast 15.2% | BT-549 breast 18.5% | SW-620 colon 19.2% | HCC-2998 colon 29.1% | KM12 colon 17.8%
active: MCF7 breast 5.58% | HCT-116 colon 8.87%

O=S(=O)(Nc1cc(Cl)c(F)c(Cl)c1)c1ccc(-c2cnc(C3CC3)o2)cc1
inactive: T-47D breast 29.8% | BT-549 breast 66.8% | SW-620 colon 23.8% | HCT-116 colon 27.3% | HCC-2998 colon 67.4% | KM12 colon 26.1%

O=S(=O)(Nc1ccc(-n2cnc3cc(-c4ccc(O)cc4)ccc32)cc1)C1CC1
inactive: T-47D breast 72.9% | BT-549 breast 91.9% | SW-620 colon 102% | MCF7 breast 73.9% | HCT-116 colon 92.7% | HCC-2998 colon 103% | KM12 colon 68.7%

CC1=C2C(=C[C@@](C)(COS(N)(=O)=O)[C@@H]2O)C(=O)[C@](C)(O)C12CC2
inactive: T-47D breast 71.8% | BT-549 breast 60.2% | SW-620 colon 85.3% | MCF7 breast 61.7% | HCT-116 colon 70% | HCC-2998 colon 61.7% | KM12 colon 99.5%

C#CCOc1ccc(/C=N/Nc2nc(-c3cc(Cl)ccc3Cl)cs2)cc1
inactive: T-47D breast 37.4% | MDA-MB-435 melanoma 102% | SW-620 colon 93.9% | HCT-116 colon 86.6% | HCC-2998 colon 95.8% | KM12 colon 72.5%
active: MCF7 breast 9.62%

NS(=O)(=O)Oc1ccc2nc(Nc3ccc(F)c(F)c3)ccc2c1
inactive: T-47D breast 90% | MDA-MB-435 melanoma 89% | SW-620 colon 105% | MCF7 breast 93.2% | HCT-116 colon 92.2% | HCC-2998 colon 90.3% | KM12 colon 58.9%

C#C[C@]1(O)CC[C@H]2[C@@H]3CC=C4c5sc(C6CC6)nc5CC[C@]4(C)[C@H]3CC[C@@]21C
inactive: T-47D breast 73.8% | BT-549 breast 90.5% | SW-620 colon 91.2% | MCF7 breast 64.7% | HCT-116 colon 71.4% | HCC-2998 colon 83.6% | KM12 colon 57.4%

C#CCOc1ccc(/C=N/Nc2nc(-c3cc4cc(Br)cc(Br)c4oc3=O)cs2)cc1
inactive: T-47D breast 88.6% | MDA-MB-435 melanoma 91.8% | SW-620 colon 104% | MCF7 breast 65.9% | HCT-116 colon 91.8% | HCC-2998 colon 108% | KM12 colon 88%

CCOC(=O)/C(F)=C/C1CC1C1CCCCC1 (centres undefined)
inactive: BT-549 breast 124% | MDA-MB-435 melanoma 102% | SW-620 colon 101% | MCF7 breast 92.2% | HCT-116 colon 97.2% | HCC-2998 colon 107% | KM12 colon 104%

CN(c1ccc(F)cc1)S(=O)(=O)c1ccc(-c2cnc(C3CC3)o2)cc1
inactive: T-47D breast 54.1% | BT-549 breast 46.2% | SW-620 colon 32.9% | MCF7 breast 23.7% | HCT-116 colon 18.7% | HCC-2998 colon 22.3% | KM12 colon 18.5%

CCOC(=O)Nc1ccc(-c2nc(-c3cccc(O)c3)c(-c3ccnc(Br)c3)[nH]2)cc1
inactive: T-47D breast 14% | BT-549 breast 35.4% | SW-620 colon 28.2% | HCT-116 colon 19.2% | HCC-2998 colon 56.2% | KM12 colon 22.3%

C#C[C@]1(O)CC[C@H]2[C@@H]3CC=C4c5sc(Nc6cc(OC)ccc6OC)nc5CC[C@]4(C)[C@H]3CC[C@@]21C
active: MCF7 breast -2.69%
inactive: T-47D breast 22.8% | BT-549 breast 30.2% | SW-620 colon 18.4% | HCT-116 colon 19.3% | HCC-2998 colon 62.4% | KM12 colon 24.6%

CS(=O)c1nccc(-c2c(-c3ccc(F)c(OCc4ccccc4)c3)nc3sccn23)n1 (centres undefined)
inactive: BT-549 breast 109% | SW-620 colon 87.9% | HCT-116 colon 63.6% | HCC-2998 colon 50.4% | KM12 colon 77%
active: T-47D breast -11.6%

Cn1c2ccccc2c2c3c(c4c5ccc(Br)cc5oc4c21)C(=O)N(O)C3=O
inactive: T-47D breast 19.5% | BT-549 breast 64.9% | SW-620 colon 59.3% | MCF7 breast 19.2% | HCT-116 colon 65.7% | HCC-2998 colon 91.8% | KM12 colon 92.4%

NS(=O)(=O)c1ccc(Nc2nc(N/N=C/c3ccc(F)cc3)nc(Nc3ccccc3)n2)cc1
inactive: T-47D breast 20.7% | BT-549 breast 67.2% | SW-620 colon 75.7% | MCF7 breast 28.6% | HCT-116 colon 44.7% | HCC-2998 colon 55.4% | KM12 colon 30.9%

COc1ccc(OC)c(NC2=C(Cl)C(=O)C(C)=C(C)C2=O)c1
inactive: BT-549 breast 102% | SW-620 colon 98.8% | MCF7 breast 80.5% | HCT-116 colon 57.6% | HCC-2998 colon 108% | KM12 colon 93.8%
active: T-47D breast -5.07%

CC[C@@](C)(NC(=O)C(C)(C)NC(=O)[C@@H](NC(=O)[C@@H]1CCCN1C(=O)C(C)(C)NC(=O)[C@H](CC(C)C)NC(=O)CNC(=O)C(C)(C)NC(=O)[C@@H](NC(=O)C(C)(C)NC(=O)[C@H](CCC(N)=O)NC(=O)[C@H](C)NC(=O)C(C)(C)NC(=O)[C@H](C)NC(=O)C(C)(C)NC(=O)[C@H](C)NC(=O)C(C)(C)NC(C)=O)C(C)C)C(C)C)C(=O)N[C@@H](CCC(N)=O)C(=O)N[C@@H](CCC(N)=O)C(=O)N[C@H](CO)CC1CCCCC1
active: BT-549 breast -74.3% [5 µM] | MCF7 breast 8.62% [5 µM]
inactive: T-47D breast 12.2% [5 µM] | SW-620 colon 49.1% [5 µM] | HCT-116 colon 12.4% [5 µM] | HCC-2998 colon 28.9% [5 µM] | KM12 colon 34.8% [5 µM]

COc1ccc(C(=O)n2cc(C=O)c3ccccc32)cc1
inactive: BT-549 breast 100% | MDA-MB-435 melanoma 88.8% | SW-620 colon 90% | MCF7 breast 82.1% | HCT-116 colon 91.3% | HCC-2998 colon 104% | KM12 colon 102%

COc1ccc([C@H]2[C@H](O)C(=O)N2c2cc(OC)c(OC)c(OC)c2)cc1O
active: BT-549 breast -9.8% | MDA-MB-435 melanoma -13.1% | MCF7 breast 8.66% | HCT-116 colon -8.58%
inactive: SW-620 colon 17% | HCC-2998 colon 19.5% | KM12 colon 13.1%

O=C1c2c(c3c4cc(O)ccc4oc3c3[nH]c4ccccc4c23)C(=O)N1O
active: BT-549 breast -9.43% | MDA-MB-435 melanoma -13.8% | SW-620 colon 4.5% | HCT-116 colon -45.8% | KM12 colon -17.2%
inactive: HCC-2998 colon 34.6%

CC1(C)CC[C@]2(C(=O)O)CC[C@]3(C)C(=CCC4[C@@]5(C)C[C@@H](O)[C@@H]6OC(c7ccccc7O)OC[C@@]6(C)C5CC[C@]43C)C2C1 (some centres undefined)
inactive: BT-549 breast 42.4% | MDA-MB-435 melanoma 77.5% | SW-620 colon 37.8% | MCF7 breast 62.8% | HCC-2998 colon 34.9% | KM12 colon 24.5%
active: HCT-116 colon 4.38%

COc1cc(CNC(=O)Cc2ccccc2[N+](=O)[O-])ccc1OCC(=O)NO
inactive: BT-549 breast 106% | MDA-MB-435 melanoma 106% | SW-620 colon 110% | MCF7 breast 95.1% | HCT-116 colon 107% | HCC-2998 colon 108% | KM12 colon 101%

N#Cc1c(-c2cccs2)cc(-c2cnccn2)nc1SCC(=O)NNC(=S)Nc1ccc(F)cc1
inactive: BT-549 breast 118% | MDA-MB-435 melanoma 101% | SW-620 colon 105% | HCT-116 colon 102% | HCC-2998 colon 109% | KM12 colon 101%

CS(=O)(=O)c1ccc2c(c1)c1c(n2Cc2ccc(Cl)cc2)CCCC1
inactive: BT-549 breast 89% | MDA-MB-435 melanoma 31.1% | SW-620 colon 74.1% | MCF7 breast 72.6% | HCT-116 colon 61.9% | HCC-2998 colon 85.5% | KM12 colon 66.6%

N#Cc1c(NC(=O)c2ccccc2C(F)(F)F)sc2c1CCC(=O)C2
inactive: BT-549 breast 11.7% | HCC-2998 colon 27.6%
active: MDA-MB-435 melanoma 0.916% | SW-620 colon 3.92% | HCT-116 colon 8.03% | KM12 colon 5.98%

Nc1ccc(-c2nnc(SCc3ccc(O)c4ncccc34)o2)cc1
inactive: HCC-2998 colon 14.3%
active: BT-549 breast -11.7% | MDA-MB-435 melanoma 7.57% | SW-620 colon 5.51% | HCT-116 colon 0.176% | KM12 colon 0.48%

Cc1cc(F)cc(NS(=O)(=O)c2ccc(-c3cnc(C4CC4)o3)cc2)c1
active: MDA-MB-435 melanoma -20.9%
inactive: BT-549 breast 48.8% | SW-620 colon 24.7% | MCF7 breast 21.4% | HCT-116 colon 19.5% | HCC-2998 colon 24.9% | KM12 colon 18.3%
